According to PubChem BioAssay (Tox21):
Results filed as inconclusive are left out. Calls of active or inactive are those of the source. The call rests on the fitted dose curve; in most records, active means well fitted activation curve with a large enough effect in the signal ratio in the repeat runs (not every such curve was filed as active); inconclusive means weak or mixed curves; inactive means flat fitted curve, though single readings scatter; the % refers to the signal ratio.
On the % scale 0 is the no-effect control and ±100 the full control effect.

Assay: qHTS assay to identify small molecule agonists of the TGF-beta/Smad signaling pathway (AID 1346859)
Conditions: SBE-bla HEK293T, TGF-beta/Smad beta-lactamase reporter, 5 h; series mostly up to 76.8 µM
Text: U.S. Tox21 Program National Center for Advancing Translational Sciences [NCATS] NIH Chemical Genomics Center [NCGC] U.S. Environmental Protection Agency [EPA] National Institutes of Environmental Health Sciences [NIEHS] National Toxicology Program [NTP] U.S. Food and Drug Administration [FDA] Tox21 Assay Overview: Transforming growth factor beta (TGF-beta) superfamily consists of a large number of structurally related dimeric proteins that act as hormones or local mediators in regulating a wide range of biological functions. This superfamily includes TGF-betas themselves, the bone morphogenetic proteins (BMPs) and the activins. These ligands induce oligomerization of serine/threonine receptor kinases and phosphorylate the cytoplasmic signaling molecules of Smad protein family. CellSensor SBE-bla HEK 293T cell line (Life Technologies, Carlsbad, CA), responsive to TGF-beta was used to screen Tox21 10K compound library for identification of agonists/antagonists of the Smad signaling pathway. This cell line contains a beta-lactamase reporter gene under control of the Smad binding element (SBE) stably integrated into HEK 293T cells.
Tox21 Assay Protocol Summary: SBE-bla HEK 293T cells were dispensed at 4,000/well in 6 uL of assay medium into black wall/clear-bottom 1536-well plates using a Multidrop Combi (ThermoFisher Scientific, Waltham, MA) dispenser. After the assay plates were incubated at 37 C and 5% CO2 for an overnight, 23 nL of compounds dissolved in DMSO, positive controls or DMSO only was transferred to the assay plate by a Pintool station (Kalypsys, San Diego, CA). The assay plates were incubated at 37 C and 5% CO2 for 5 hr. One uL of LiveBLAzer B/G FRET substrate (Life Technologies) was added using a Flying Reagent Dispenser (Aurora Discovery, San Diego, CA) and the plates were incubated at room temperature for 2 hr. Fluorescence intensity (405 nm excitation, 460 nm and 530 nm emissions) was measured using an Envision plate reader (PerkinElmer, Shelton, CT).
In the case of `[O-][Cl+3]([O-])([O-])O`, the outcome is reported as “inactive”. For `CC(Cl)CCl` (stereo not given), the outcome was “inactive”. In the case of `CC1=C2C[C@H]3[C@@H](CC=C4C[C@@H](O)CC[C@@]43C)[C@@H]2CC[C@]12O[C@@H]1C[C@H](C)CN[C@H]1[C@H]2C`, the outcome is reported as “inactive”. In the case of `CCN(CC)C(=S)S`, the outcome is reported as “inactive”. In the case of `CC(C)NCC(O)c1ccccc1Cl` (stereo not given), the outcome is reported as “inactive”. With `C[C@H]1[C@H](c2ccc(Cl)cc2)SC(=O)N1C(=O)NC1CCCCC1` the outcome was “inactive”. In the case of `COC(=O)C(C)N(C(=O)c1ccco1)c1c(C)cccc1C` (stereo not given), the outcome is reported as “inactive”. With `CCCCCCCc1ccc(O)cc1` the outcome was “inactive”. In the case of `CCNc1nc(NC(C)C(C)C)nc(SC)n1` (stereo not given), the outcome is reported as “inactive”. In the case of `C#CC1(O)CCCCC1`, the outcome is reported as “inactive”. In the case of `O=S(=O)(O)F`, the outcome is reported as “inactive”. In the case of `COP(=O)(OC)O/C(=C\Cl)c1cc(Cl)c(Cl)cc1Cl`, the outcome is reported as “inactive”. In the case of `Cc1cccc(Cc2cnc[nH]2)c1C`, the outcome is reported as “inactive”. In the case of `O=[N+]([O-])c1ccc(Cl)c(Cl)c1Cl`, the outcome is reported as “inactive”. With `CC(C)C(Br)C(=O)NC(N)=O` (stereo not given) the outcome was “inactive”. In the case of `CC(Cc1ccc(O)cc1)NCC(O)c1cc(O)cc(O)c1` (stereo not given), the outcome is reported as “inactive”. With `N#Cc1c[nH]cc1-c1cccc2c1OC(F)(F)O2` the outcome was “inactive”. For `COc1cnc(OC)n2nc(NS(=O)(=O)c3c(OCC(F)F)cccc3C(F)(F)F)nc12`, the outcome was “inactive”. In the case of `ClC(Cl)C(Cl)(Cl)Cl`, the outcome is reported as “inactive”. For `COc1ccc2[nH]cc(CCN(C(C)C)C(C)C)c2c1`, the outcome was “inactive”. With `C[C@]12CC[C@H]3[C@@H](CCC4=CC(=O)CC[C@@H]43)[C@@H]1CC[C@@H]2OC(=O)CCc1ccco1` the outcome was “inactive”. For `N#Cc1ccc(N(CC(N)=O)CC(F)(F)F)cc1C(F)(F)F`, the outcome was “inactive”. For `C[N+]1(C)[C@@H]2CC[C@H]1CC(OC(=O)C(CO)c1ccccc1)C2` (stereo not given in full), the outcome was “inactive”. With `Clc1ccc(C(Cl)(Cl)Cl)cc1Cl` the outcome was “inactive”. With `CN(C)c1ccc(N)cc1` the outcome was “inactive”. With `CC(C)N(C(=O)CCl)c1ccccc1` the outcome was “inactive”. With `[O]=[Cr](=[O])([OH])[O][Cr](=[O])(=[O])[OH]` the outcome was “inactive”. With `C1=CCC=C1` the outcome was “inactive”. With `ClSC(Cl)(Cl)Cl` the outcome was “inactive”. In the case of `C[C@]12Cc3cn[nH]c3C[C@@H]1CC[C@@H]1[C@@H]2CC[C@@]2(C)[C@H]1CC[C@]2(C)O`, the outcome is reported as “inactive”. In the case of `CCCCn1cc[n+](C)c1.[Cl][Fe-]([Cl])([Cl])[Cl]`, the outcome is reported as “inactive”. In the case of `CCNS(=O)(=O)C(F)(F)C(F)(F)C(F)(F)C(F)(F)C(F)(F)C(F)(F)C(F)(F)C(F)(F)F`, the outcome is reported as “inactive”. With `N#CCCl` the outcome was “inactive”. With `CC(C)Br` the outcome was “inactive”. With `CCOP(=S)(OCC)Oc1cc(C)nc(N(CC)CC)n1` the outcome was “inactive”. For `Cc1c([N+](=O)[O-])cc2c(c1[N+](=O)[O-])C(C)(C)CC2(C)C`, the outcome was “inactive”. With `CCOP(=O)(Sc1ccccc1)Sc1ccccc1` the outcome was “inactive”. For `[Cl-].[Cl-].[Cl-].[Yb+3]`, the outcome was “inactive”. With `CC(=O)[O-].CC(=O)[O-].CC(=O)[O-].[Sb+3]` the activation was -3.71% [at 2.72 µM] (inactive). For `C=CC(=C)C`, the outcome was “inactive”.
